From PubChem BioAssay come the findings set out here.

SMILES strings stand for the structures. The source made the active and inactive calls.

In assay [1] the test system is Human papillomavirus type 1a protein E7 (residues 44-93). The assay is described as follows: small molecules binding HPV E7 44-93 – biochemical, small-molecule microarray, residues 44-93, 635 nm fluorescence, primary screen (AID 1108).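 Further: E7 fragment applied at 1 µg/mL in TBST for 1 h at 4 C; score combines spot fluorescence with its signal to noise ratio.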 Particulars: fluorescence 635 nm, higher = more signal.
A short description of assay [2]: hepatitis C replication reporter changes, two-sided – Huh7 cells, luciferase reporter, HCV replication inhibitor project, primary screen (AID 1109).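 Further: huh7 hepatoma cells harbouring a luciferase neomycin HCV replicon reporter; luciferase luminescence as measure of HCV replicon replication; test concentration not given here.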 Particulars: Huh7 HCV replicon luciferase reporter, 48 h; higher = more signal.
For assay [3], the target named is Left-right determination factor 2 (Homo sapiens) (UniProt O00292). The assay is described as follows: small molecules binding LEFTY2 protein – biochemical, small-molecule microarray, 635 nm fluorescence scan, primary screen (AID 1110). The note with it: higher = more signal.
Left-right determination factor 2 (Homo sapiens), sequence (O00292 whole entry, looked up): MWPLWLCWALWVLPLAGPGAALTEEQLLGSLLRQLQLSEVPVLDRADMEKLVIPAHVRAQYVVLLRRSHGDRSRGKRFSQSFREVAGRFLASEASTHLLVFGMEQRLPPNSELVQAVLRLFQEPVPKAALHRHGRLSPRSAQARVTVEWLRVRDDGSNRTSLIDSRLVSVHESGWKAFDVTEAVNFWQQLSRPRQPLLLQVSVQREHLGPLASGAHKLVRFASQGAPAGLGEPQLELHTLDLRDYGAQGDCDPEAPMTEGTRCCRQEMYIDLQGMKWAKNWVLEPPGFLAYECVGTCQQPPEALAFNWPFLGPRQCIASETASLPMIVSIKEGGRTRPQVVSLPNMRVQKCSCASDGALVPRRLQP
Assay [4] deals with Calmodulin-1 (Homo sapiens) (UniProt P0DP23). As to the kind of experiment: small molecules binding calmodulin-1 with EGTA – biochemical, small-molecule microarray, Cy5-labelled CALM1, profiling panel (AID 1111).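 Further: labelled calmodulin applied in Tris saline Tween buffer holding calcium plus EGTA and DTT.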 Particulars: Cy5-CALM1 binding fluorescence, higher = more signal.
For assay [5] the target is unchanged. The assay is described as follows: small molecules binding Ca-loaded calmodulin-1 – biochemical, small-molecule microarray, Cy5-labelled CALM1, plus calcium, artefact control for SMM control-protein annotation, profiling panel (AID 1112).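 Further: score merges spot fluorescence with signal to noise from triplicate slides.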 The note with it: Cy5-CALM1 binding fluorescence, higher = more signal.
A short description of assay [6]: probe aWnt5a binding to arrayed compounds – biochemical, biotinylated probe, 635/667 nm fluorescence, primary screen (AID 1113).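 Further: score merges 667 nm fluorescence intensity with signal-to-noise per printed feature.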 Particulars: small-molecule microarray, higher = more signal.
The nature of assay [7]: probe aShh binding to arrayed compounds – biochemical, biotinylated probe, 635/667 nm fluorescence, primary screen (AID 1114).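 Further: probe is biotin-labelled aShh protein from a stem cell growth factor screen; measures binding of labelled protein to compounds printed on the slide; score merges feature fluorescence at 667 nm with signal-to-noise.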 Particulars: small-molecule microarray, higher = more signal.
A short description of assay [8]: probe aNog binding to arrayed compounds – biochemical, biotinylated probe, 635/667 nm fluorescence, primary screen (AID 1115).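 Further: probe is biotinylated aNog protein used at 0.15 µg/mL for 1 h at 4 C; z-score combines 667 nm fluorescence of each spot with its signal to noise.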 The note with it: small-molecule microarray, higher = more signal.
Assay [9] deals with Torsin-1A-interacting protein 1 (Homo sapiens) (UniProt Q5JTV8). As to the kind of experiment: compound microarray binding of lysate hLAP1 – cell lysate, small-molecule microarray, COS7 lysate, 635/667 nm fluorescence, primary screen (AID 1116). The note with it: 635 nm fluorescence, higher = more signal.
Torsin-1A-interacting protein 1 (Homo sapiens), sequence (Q5JTV8 whole entry, looked up): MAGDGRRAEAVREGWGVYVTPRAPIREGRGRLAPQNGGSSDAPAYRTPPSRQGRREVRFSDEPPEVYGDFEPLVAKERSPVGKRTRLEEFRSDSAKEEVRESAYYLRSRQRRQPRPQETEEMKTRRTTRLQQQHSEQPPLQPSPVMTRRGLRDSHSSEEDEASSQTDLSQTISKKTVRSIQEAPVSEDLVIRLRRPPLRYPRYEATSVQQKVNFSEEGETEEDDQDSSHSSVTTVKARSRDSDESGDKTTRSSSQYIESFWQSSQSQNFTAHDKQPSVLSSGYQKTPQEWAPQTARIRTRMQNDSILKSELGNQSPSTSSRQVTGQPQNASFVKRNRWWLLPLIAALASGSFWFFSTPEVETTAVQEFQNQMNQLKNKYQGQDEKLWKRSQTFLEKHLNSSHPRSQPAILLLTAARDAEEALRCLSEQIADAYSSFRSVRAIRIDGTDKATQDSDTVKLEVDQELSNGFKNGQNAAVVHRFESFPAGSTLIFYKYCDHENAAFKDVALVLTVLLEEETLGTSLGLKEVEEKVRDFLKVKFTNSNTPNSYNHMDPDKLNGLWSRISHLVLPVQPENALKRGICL
Assay [10] has as its target Alpha-bungarotoxin (Bungarus multicinctus) (UniProt P60615). The assay is described as follows: compounds binding labelled alpha-BTX control protein – biochemical, small-molecule microarray, Alexa647 label, 635/667 nm fluorescence, artefact control for SMM control protein annotation, profiling panel (AID 1117). Particulars: alpha-BTX-A647 binding fluorescence, higher = more signal.

The next assay deals with Albumin (Bos taurus) (UniProt P02769). As to the kind of experiment: compounds binding labelled BSA control protein – biochemical, small-molecule microarray, Alexa647 label, 635/667 nm fluorescence, artefact control for SMM control protein annotation, profiling panel (AID 1118).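 Further: score merges 667 nm emission intensity and signal-to-noise per printed compound spot.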 Particulars: BSA-A647 binding, fluorescence 635 nm, higher = more signal.
Albumin (Bos taurus), sequence (P02769 whole entry, looked up): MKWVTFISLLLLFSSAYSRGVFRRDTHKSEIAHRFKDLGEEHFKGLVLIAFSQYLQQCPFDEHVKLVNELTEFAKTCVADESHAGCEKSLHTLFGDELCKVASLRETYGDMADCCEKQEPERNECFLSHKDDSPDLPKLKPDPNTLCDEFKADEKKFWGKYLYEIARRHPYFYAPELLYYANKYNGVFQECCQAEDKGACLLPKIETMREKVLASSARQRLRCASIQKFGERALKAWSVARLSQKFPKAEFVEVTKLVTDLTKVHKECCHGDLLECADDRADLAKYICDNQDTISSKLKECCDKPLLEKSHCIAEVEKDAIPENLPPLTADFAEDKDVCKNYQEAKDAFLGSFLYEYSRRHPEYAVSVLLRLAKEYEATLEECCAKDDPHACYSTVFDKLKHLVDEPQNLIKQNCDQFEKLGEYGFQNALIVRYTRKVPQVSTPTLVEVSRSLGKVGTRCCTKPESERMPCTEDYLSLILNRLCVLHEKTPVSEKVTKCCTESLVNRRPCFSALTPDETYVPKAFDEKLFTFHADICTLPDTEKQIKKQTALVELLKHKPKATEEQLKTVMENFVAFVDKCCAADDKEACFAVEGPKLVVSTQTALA
The nature of assay [11]: probe aXIP binding to arrayed compounds – biochemical, NeuroSMM set, 635/667 nm fluorescence, primary screen (AID 1119).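 Further: probe is the protein aXip251-270 applied at 1 µg/mL to compound-printed slides; binding of probe to printed compounds measured as 667 nm fluorescence plus signal to noise.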 The note with it: small-molecule microarray, higher = more signal, called active from +8 up or from −8 down.
A short description of assay [12]: probe aNOTCH3 binding on compound microarray – biochemical, small-molecule microarray, 635/667 nm fluorescence, primary screen (AID 1120).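 Further: probe is a biotin-tagged antibody raised against NOTCH3 rather than NOTCH3 protein; score merges spot fluorescence near 667 nm with spot signal to noise.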 Particulars: higher = more signal.
The nature of assay [13]: probe aNOTCH2 binding on compound microarray – biochemical, small-molecule microarray, 635/667 nm fluorescence, primary screen (AID 1121).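 Further: score merges feature fluorescence read at 667 nm with its signal to noise.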 Particulars: higher = more signal.
Assay [14] has as its target Carbonic anhydrase 2 (Homo sapiens) (UniProt P00918). As to the kind of experiment: compounds binding carbonic anhydrase 2 – biochemical, small-molecule microarray, Alexa647-labelled CAII, profiling panel (AID 1122). The note with it: CAII-A647 binding fluorescence, higher = more signal.
The nature of assay [15]: COS7 lysate on small-molecule microarray, probe aHis, 635 nm (AID 1123).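 Further: z-score combines 667nm fluorescence intensity with signal-to-noise per printed compound spot.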 Particulars: COS7 cell lysate, fluorescence, higher = more signal.
Assay [16] can be described thus: probe aLAP1 signal on lysate-treated microarray – cell lysate, small-molecule microarray, COS7 lysate, primary screen (AID 1124).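 Further: lysate comes from COS7 cells expressing LAP1 and is applied at 0.3 µg/mL; score merges spot fluorescence near 667 nm with signal-to-noise over triplicate slides.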 The note with it: probe aLAP1, fluorescence, higher = more signal.
The subject of another assay is Sam68 (KHDRBS1). As to the kind of experiment: compounds binding KHDRBS1 protein – biochemical, small-molecule microarray, 635 nm fluorescence, primary screen (AID 1125).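 Further: score merges 667 nm channel intensity with signal to noise over triplicate slides.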 Particulars: higher = more signal.
The test system of assay [17] is Chordin-like protein 2 (CHRDL2). The assay is described as follows: compounds binding chordin-like 2 – biochemical, small-molecule microarray, 635 nm fluorescence, primary screen (AID 1126).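 Further: printed compound slides probed with Chrdl2 protein at 4 µg/mL for 1 h at 4 C; score merges 667 nm emission intensity with signal to noise over three replicate slides.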 Particulars: fluorescence 635 nm, higher = more signal.
The target in assay [18] is Concanavalin-A (Canavalia ensiformis) (UniProt P02866). As to the kind of experiment: compounds binding concanavalin A lectin – biochemical, small-molecule microarray, Alexa647 label, 635 nm, artefact control for SMM control protein annotation, primary screen (AID 1127).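 Further: z combines 667 nm emission intensity with signal-to-noise across three replicate slides.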 Particulars: ConA-A647 binding fluorescence, higher = more signal.
Concanavalin-A (Canavalia ensiformis), sequence (P02866 whole entry, looked up): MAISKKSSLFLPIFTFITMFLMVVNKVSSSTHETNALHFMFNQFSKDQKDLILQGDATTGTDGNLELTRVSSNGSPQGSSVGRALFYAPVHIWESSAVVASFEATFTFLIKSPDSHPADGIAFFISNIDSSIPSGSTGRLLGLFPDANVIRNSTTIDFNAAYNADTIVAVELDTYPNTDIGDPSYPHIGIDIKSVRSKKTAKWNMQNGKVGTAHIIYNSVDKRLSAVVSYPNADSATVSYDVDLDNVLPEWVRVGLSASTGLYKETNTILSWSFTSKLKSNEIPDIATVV

Alpha-bungarotoxin (Bungarus multicinctus), sequence (P60615 whole entry, looked up): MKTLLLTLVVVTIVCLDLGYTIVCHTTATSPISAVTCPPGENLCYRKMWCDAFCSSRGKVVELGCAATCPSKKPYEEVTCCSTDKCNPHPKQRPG

For `CC(=O)NCCCC[C@@H]1NC(=O)[C@H]2C[C@@H](C(=O)NCCCCCCN(C)C)[C@@H](c3cccc(OCCO)c3)N2C1=O`, the composite z-score was 1.37 in assay [1]; 1.45 in assay [3]; -1.81 in [4]; -1.32 in [5]; -0.0185 in assay [6]; 0.323 in assay [7]. Also, the composite z-score in assay [8] was -0.0083; in [9], 2.25; in assay [10] it was 1.41; in the assay with Albumin (Bos taurus), -1.13; in [12] it was 0.259; in assay [13], 0.075. The composite z-score in assay [14] stood at 0.694; in [15], 1.73; in [16] it was 1.09; in the assay on Sam68 (KHDRBS1), 1.32; in assay [17], 1.43; in assay [18], 1.16. This compound also had a z-score in assay [2] of 1.33. Moreover, the composite Z-score in [11] was 3.25 (inactive).

Consider `C=CCNC(=O)[C@@H]1[C@H]2C(=O)O[C@H](c3ccccc3)[C@H](c3ccccc3)N2[C@H](c2ccc(OCCO)cc2)[C@@]12C(=O)N(C(=O)OCCOC)c1ccc(C#CC3(O)CCCCCC3)cc12`, for which the composite z-score in assay [1] was 0.692; in [3] it was 0.507; in assay [4], 1.82; in assay [5], 1.11; in [6] it was 0.0267; in assay [7] it was 0.293. For the same compound, the composite z-score in assay [8] is 0.166; in assay [9], 1.2; in assay [10] it was 1.97; with Albumin (Bos taurus), 0.801; in [12] it was 0.353; in [13], -0.0502. Also, the composite z-score in [14] is 0.572; in assay [15], 1.5; in assay [16] it was 0.568; in the assay on Sam68 (KHDRBS1), 1.3; in assay [17], -0.0335; in assay [18], 1.07. In [2], this compound yielded a z-score of -2.29. Further, the composite Z-score in assay [11] is 1.7 (inactive).

As for `CC(C)N1CC=CC23O[C@@H]4/C=C\CCCOC(=O)C4[C@H]2C(=O)N(CCCCCO)[C@@H]3C1=O` (stereo not given in full), the composite z-score was -1.46 in assay [1]; -1.86 in [3]; -2.24 in [4]; -0.226 in [5]; -0.176 in assay [6]; -0.179 in assay [7]. For the same compound, the composite z-score in assay [8] is 0.0403; in assay [9] it was -1.04; in assay [10], -2.08; with Albumin (Bos taurus) it was -1.71; in [12] it was -0.448; in assay [13], -0.169. The composite z-score in [14] was 0.945; in assay [15] it was -0.0414; in [16] it was 0.64; in the assay with Sam68 (KHDRBS1), -1.74; in assay [17] it was -1.9; in [18] it was -1.26. The compound further displayed a z-score in assay [2] of 0.0844. In assay [11], the composite Z-score is -0.0102 (inactive).

As to `CO[C@H]1O[C@H](CO)[C@@H](OC(=O)Nc2ccccc2)[C@H](OC(=O)Nc2ccc3c(c2)OCO3)[C@@H]1OC(=O)Nc1ccc2c(c1)OCO2`, the composite z-score in assay [1] is 1.32; in assay [3], -0.244; in assay [4], 1.92; in [5] it was -0.819; in assay [6] it was -0.0944; in assay [7], 0.151. Besides, the composite z-score in assay [8] is 0.038; in [9], 1.99; in [10] it was 0.361; with Albumin (Bos taurus) it was 0.536; in [12], 0.0459; in [13], -0.101. For the same compound, the composite z-score in assay [14] is 0.655; in assay [15], 2.17; in [16] it was 0.759; in the assay with Sam68 (KHDRBS1), 1.3; in assay [17], -0.17; in [18], 1.12. This compound also displayed a z-score in assay [2] of -0.245. Besides, the composite Z-score in assay [11] was 0.741 (inactive).

For `O=C1C[C@@](C(=O)NC2CC2)(c2ccc([N+](=O)[O-])cc2)[C@@H](c2ccc(CO)cc2I)N1CC12CC3CC(CC(C3)C1)C2`, the composite z-score is 1.37 in [1]; 0.672 in [3]; 0.266 in [4]; -0.151 in assay [5]; 0.0644 in [6]; 0.574 in assay [7]. The composite z-score is -0.0719 in assay [8]; 0.626 in assay [9]; 0.905 in assay [10]; -0.344 in the assay with Albumin (Bos taurus); 0.0538 in assay [12]; -0.19 in [13]. Also, the composite z-score in [14] turned out to be 0.473; in assay [15], 1.64; in [16], 2.12; in the assay with Sam68 (KHDRBS1), 1.12; in assay [17], 0.224; in assay [18] it was 1.1. Moreover, in assay [2], the z-score was -3.45. The composite Z-score in assay [11] was 0.381 (inactive).

`COCCOC(=O)N1C(=O)[C@@]2(c3cc(C#CCNC(N)=O)ccc31)[C@H](c1ccccc1OCCO)N1[C@H](c3ccccc3)[C@H](c3ccccc3)OC(=O)[C@H]1[C@@H]2C(=O)NC[C@H](O)c1ccccc1`: the composite z-score in assay [1] was 1.44; in assay [3] it was 0.391; in assay [4] it was 1.07; in [5], 0.527; in [6] it was -0.0239; in assay [7], 0.0639. In addition, the composite z-score in assay [8] is 0.385; in assay [9], 0.867; in [10] it was 2.05; with Albumin (Bos taurus) it was 0.679; in assay [12], 0.163; in [13] it was -0.113. Besides, the composite z-score turned out to be 0.681 in assay [14]; 2.12 in [15]; 0.717 in assay [16]; 1.28 in the assay on Sam68 (KHDRBS1); 0.0781 in [17]; 1.08 in assay [18]. In assay [2], the z-score was -1.1. Further, the composite Z-score in assay [11] was 0.25 (inactive).
